Inconclusive results are not listed. Unmarked numbers belong to inactive results. Activity calls are given as the source filed them. The call rests on the fitted dose curve; in most records, active means well fitted cell-killing curve with a large enough effect; inconclusive means small, poorly fitted or top-dose-only effect; inactive means no such curve, though single readings can be large or run the other way.
Potency means the concentration at half of the fitted maximal effect.

The nature of the test: qHTS of pediatric cancer cell lines to identify multiple opportunities for drug repurposing: Primary screen for Rh41 cells (AID 1347108). Further: nearly all actives have a fitted effect of over 70% in size.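 On activity change, negative = cytotoxic: luminescence drop marks cytotoxic hits.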 Particulars: Rh41 rhabdomyosarcoma viability, CellTiter-Glo luminescence, 48 h; series mostly up to 46 µM; activity change, negative = cytotoxic: at the top concentration. Summed up: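 Readout: CellTiter-Glo luminescence, 48 h treatment. Controls DMSO (neutral) and bortezomib 2.3 µM final (positive). Potency and efficacy taken from primary-screen concentration-response curves.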
For orientation: In qHTS, concentration-response curves come from the screen itself.
As to `c1ccc(-c2oc3ncnc(NC[C@@H]4CCCO4)c3c2-c2ccccc2)cc1`, the Potency was 18.7 µM (active).

As for `CC(C)n1c(C=C[C@H](O)C[C@H](O)CC(=O)O)c(-c2ccc(F)cc2)c2ccccc21`, the “activity change, negative = cytotoxic” value is -27.1%.

Regarding `Nc1ccn([C@@H]2O[C@H](CO)[C@@H](O)[C@H]2O)c(=O)n1`, the “activity change, negative = cytotoxic” value was -26.5%.

Take `CC1(C)CC(=O)c2c(C(F)(F)F)nn(-c3ccc(C(N)=O)c(NC4CCC(O)CC4)c3)c2C1` (centres undefined): the Potency was 0.296 µM (active).

In the case of `CN1CCN(c2cccc(Nc3nc4c(-c5ccc(S(C)(=O)=O)cc5)cccn4n3)c2)CC1`, the Potency is 18.7 µM (active).

With `OC(c1cc(C(F)(F)F)nc2c(C(F)(F)F)cccc12)C1CCCCN1` (centres undefined), the “activity change, negative = cytotoxic” value was 10.1%.

Regarding `OCCn1cc(-c2ccc3c(c2)CCC3=NO)c(-c2ccncc2)n1`, the “activity change, negative = cytotoxic” value was 1.63%.

As to `CC[C@H](NC(=O)[C@H](C)NC)C(=O)N1C[C@@H](O)C[C@H]1Cc1c(-c2[nH]c3cc(F)ccc3c2C[C@H]2C[C@H](O)CN2C(=O)[C@H](CC)NC(=O)[C@H](C)NC)[nH]c2cc(F)ccc12`, the “activity change, negative = cytotoxic” value was -23.3%.

In the case of `CCC(c1ccc(O)cc1)C(CC)c1ccc(O)cc1` (centres undefined), the “activity change, negative = cytotoxic” value was -8.49%.

As for `Cc1ccc2c(c1)c1c(n2CCc2ccc(C)nc2)CCN(C)C1`, the “activity change, negative = cytotoxic” value was 21.7%.

As to `CC(=O)Nc1cccc(-n2c(=O)n(C3CC3)c(=O)c3c(Nc4ccc(I)cc4F)n(C)c(=O)c(C)c32)c1`, the “activity change, negative = cytotoxic” value was -15.1%.

Regarding `Cc1ccc(NC(=O)c2ccc(CN3CCN(C)CC3)cc2)cc1Nc1nc(-c2cccnc2)cs1`, the “activity change, negative = cytotoxic” value was -9.49%.

As for `COc1ccc(Cn2ccc3ccc(C(=O)NO)cc32)cc1`, the “activity change, negative = cytotoxic” value is 0.732%.

Take `C[C@@]1(c2cc(-c3cncnc3)c(F)cc2F)CCSC(N)=N1`: the “activity change, negative = cytotoxic” value was 9.67%.
